# Screening results deposited in PubChem BioAssay by several laboratories.
# Rows were chosen to be rich in hits. Some 2.4% of all compounds tested hit in one or more screens of this group.
# cardiac RTF act: cardiac RTF calcium sensitization; hit rate 0.24% among 340,000; P19429+P45379; activation, % at 7.2 µM; IANBD-labeled TnC RTF fluorescence at EC20 calcium; 0% EC20 calcium, 100% full calcium;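 active = activation above the mean over all tested compounds plus 3 SD, cut at about 30% in these data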;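 note: rise in fluorescence read as greater calcium sensitivity of cardiac thin filaments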
# Cardiac RTF inh: cardiac RTF calcium desensitization. P19429+P45379. IANBD-labeled cardiac RTF, Ca2+ fluorescence. inhibition, % at 7.15 µM. hit rate 0.12% among 340,000;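 active = inhibition above the mean inhibition of all tested compounds plus 3 SD, cut at about 17% in these data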;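 note: assay run at fixed EC70 calcium of 1.6 mM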
# TMEM16A inh: inhibitors of mouse TMEM16A calcium-activated chloride channel | normalized B-score (activity score, 25-100; higher = stronger inhibition) at 10 µM | HEK293 TMEM16A/YFP iodide influx fluorescence, ionomycin | Q8BHY3 | hit rate 1.2% among 310,000;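 active = ratio plate-corrected score three or more library SD toward inhibition, starting fluorescence score within five deviations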;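 note: score derived from kinetic fluorescence span divided by baseline fluorescence per well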
# Target sequence (Q8BHY3 whole entry, looked up): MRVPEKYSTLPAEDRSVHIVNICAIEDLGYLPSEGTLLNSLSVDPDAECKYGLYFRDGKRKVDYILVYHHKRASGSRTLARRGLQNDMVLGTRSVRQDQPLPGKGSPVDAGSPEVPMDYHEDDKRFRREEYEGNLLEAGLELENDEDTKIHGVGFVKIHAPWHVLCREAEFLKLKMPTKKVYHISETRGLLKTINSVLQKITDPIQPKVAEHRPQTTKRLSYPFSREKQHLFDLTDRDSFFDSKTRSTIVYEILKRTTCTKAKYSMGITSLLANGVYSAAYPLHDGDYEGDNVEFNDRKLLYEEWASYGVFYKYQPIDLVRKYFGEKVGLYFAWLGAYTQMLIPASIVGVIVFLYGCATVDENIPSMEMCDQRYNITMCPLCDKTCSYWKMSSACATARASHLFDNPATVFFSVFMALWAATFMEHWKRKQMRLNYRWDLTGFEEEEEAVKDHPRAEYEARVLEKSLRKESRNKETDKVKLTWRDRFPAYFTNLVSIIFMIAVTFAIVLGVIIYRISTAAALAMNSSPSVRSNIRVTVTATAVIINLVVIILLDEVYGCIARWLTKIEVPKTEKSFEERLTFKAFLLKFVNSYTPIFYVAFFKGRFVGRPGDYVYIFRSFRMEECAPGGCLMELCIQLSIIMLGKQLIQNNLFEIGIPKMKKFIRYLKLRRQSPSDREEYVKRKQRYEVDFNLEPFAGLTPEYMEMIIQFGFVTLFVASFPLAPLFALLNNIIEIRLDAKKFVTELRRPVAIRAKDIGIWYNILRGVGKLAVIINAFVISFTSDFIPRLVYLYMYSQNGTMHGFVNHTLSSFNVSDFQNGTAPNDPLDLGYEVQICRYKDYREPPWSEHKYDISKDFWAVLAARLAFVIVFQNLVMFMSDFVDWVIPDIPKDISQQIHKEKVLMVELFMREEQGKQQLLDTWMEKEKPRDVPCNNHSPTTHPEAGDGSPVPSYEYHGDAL
# CRFBP-R2 agonist: agonists of human CRF-binding protein/CRF-R2 receptor complex; HEK293 CRF-R2/CRF-BP, calcium dye fluorescence (FLIPR); percent of saturating CRF peptide response; activation, % at 13.2 µM; hit rate 0.46% among 350,000;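 active = activation of at least 50%, plus an integration ratio under a set limit after plate pattern correction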;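 note: plate controls were neutral control wells without compound for no effect and CRF at EC100 for full effect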
# ANO1 activ: mouse TMEM16A channel activation, primary screen. Q8BHY3. HEK293 TMEM16A/YFP-H148Q/I152L, iodide quench fluorescence; hits give low values. B-score at 10 µM. hit rate 0.3% among 340,000. AID 623877;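 active = fluorescence-ratio B-score plate-corrected deviation score at least 3 library SD below zero, with starting fluorescence score within 5 deviations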;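 note: channel opened by trigger with iodide after compound preincubation; score built on the fluorescence ratio of max minus min over baseline; more negative score means more quench and so TMEM16A activation or potentiation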
# CRFBP-R2 block: CRF-BP/CRF-R2 complex antagonism. HEK293 CRF-R2/CRF-BP, CRF-induced calcium fluorescence. inhibition, % at 11.8 µM. hit rate 0.59% among 350,000;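 active = inhibition of the ligand-induced calcium signal above about 50% at the single tested concentration, limit read from the data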
# The depositor's hits bear a star; i = inactive; nt = no result shown.
SMILES,cardiac RTF act,Cardiac RTF inh,TMEM16A inh,CRFBP-R2 agonist,ANO1 activ,CRFBP-R2 block
COC(=O)C1C2CC3c4[nH]c5cc(OC)ccc5c4CCN3CC2CC(O)C1OC (stereo not drawn),5.0,-8.2,nt,2.7,i,-3.0
O=C(CCNC(=O)c1ccc(Cl)cc1)Nc1ccccc1N1CCCC1,0.7,7.9,i,-3.8,i,5.2
CCc1ccccc1N(C)S(=O)(=O)c1ccc(-c2cc(C)no2)s1,-0.7,-2.4,i,28.1,-28.1*,-41.9
CCOc1cc(/C=C(/C#N)C(=O)Nc2ccc(O)cc2)cc(Br)c1O,6.7,-9.4,i,95.6*,i,-81.2
CC12CCC(C/C1=N\OC(=O)c1c(F)cccc1F)C2(C)C (stereo not drawn),2.3,-7.0,i,-0.1,i,95.3*
CN1C(N)=NC(=O)/C1=C\c1ccc(Br)cc1,0.8,0.0,i,0.4,i,0.9
CC1(c2ccc(OC(F)F)cc2)NC(=O)N(CC(=O)NC2CCCC2)C1=O (stereo not drawn),-4.6,-1.2,nt,3.0,i,1.4
COc1ccc(C(=O)Nc2ccc(O)c3ccccc23)cc1,9.4,-11.5,i,-1.7,i,4.4
Cc1ccc(S(=O)(=O)N(Cc2ccc(Cl)cc2)c2ccccc2C(=O)O)cc1,-2.2,-3.6,i,-1.5,i,-16.4
Cc1cc(NC(=O)c2ccc(S(=O)(=O)N3CCCC3)cc2)nc2c1c(=O)oc1ccccc12,-4.2,3.6,nt,-0.6,-13.5*,2.0
Cc1ccc(C(=O)NCCSc2ccc(Cl)cc2)cc1S(=O)(=O)Nc1ccccc1,-0.5,-7.8,100*,-0.6,i,-7.6
COc1ccccc1OCC(=O)NCC1CCCN(C(=O)c2ccccc2C(C)=O)C1 (stereo not drawn),4.7,-0.7,i,0.7,i,68.3*
COc1cccc(OC)c1OCCCOc1ccc([N+](=O)[O-])cc1Cl,5.0,-7.7,100*,-0.5,i,21.5
CCCCCCc1cc2cc(-c3nnc(-c4ccccc4OC)o3)c(=O)oc2cc1O,-1.4,-10.6,i,230.1*,i,-301.9
CCOc1ccc(NC(=O)CN(C)C(=O)c2c(-c3ccccc3Cl)noc2C)cc1OCC,2.1,-12.7,i,-0.8,i,3.7
CSc1nc(-c2cccs2)c(C#N)c(=O)[nH]1,1.8,-5.9,i,-0.3,i,0.0
COc1cc(/C=C2\C(=N)N3N=C(S(C)(=O)=O)SC3=NC2=O)cc(OC)c1OCCOc1ccc(C)cc1,-1.4,-4.9,i,0.7,i,38.3
COc1ccc(CN(C2CCCCC2C)S(=O)(=O)c2ccc(S(=O)(=O)N(C)C)cc2)cc1OC (stereo not drawn),5.5,-12.0,i,147.9*,-29*,-139.1
O=c1oc2c(CN3CCCCC3)c(O)ccc2cc1-c1nc2ccccc2[nH]1,20.3,-48.9,nt,97.4*,i,-71.0
COc1ccc(CNC(=O)CN2CCN(c3ccc(F)cc3)CC2)cc1,-1.9,-4.6,i,-2.5,i,57.6*
Cc1ccc(O)c(C(=O)c2cc(C#N)c3nc4ccccc4n3c2)c1,1.6,-11.0,i,66.4*,i,-133.5
CCOC(=O)C(CCCCCOc1ccc([N+](=O)[O-])cc1)C(=O)OCC,-0.7,-2.6,100*,1.4,i,29.0
CCc1ccc(CC2S/C(=C(\C#N)C(C)=O)NC2=O)cc1 (stereo not drawn),-4.9,1.9,100*,0.7,i,27.1
COc1ccc(NC(=O)CSCC(=O)NC2(C)CCS(=O)(=O)C2)cc1 (stereo not drawn),-0.1,-7.9,i,-0.7,i,-2.0
Cn1nc(-c2ccccc2)c2nc3ccccc3nc21,52.5*,-8.8,i,252.9,i,-204.6
SMILES,cardiac RTF act,Cardiac RTF inh,TMEM16A inh,CRFBP-R2 agonist,ANO1 activ,CRFBP-R2 block
CCN(CC)CCCCCOc1ccccc1OC,-4.0,0.1,25*,0.8,i,-6.3
O=C(CC(NC(=O)OCc1ccccc1)C(=O)OCc1ccccc1)OCc1ccccc1 (stereo not drawn),3.7,-6.9,nt,6.5,i,88.2*
COc1ccc(CN2CC(=O)N(c3cccc(Cl)c3)C2=S)cc1OC,-0.8,1.7,i,0.5,i,89.6*
CCCCCCN1C=CC(=C/C=C(\C#N)C(=O)OCC)C=C1,141.2*,-262.4,i,246.9*,i,-261.3
CCOC(=O)/C=c1\s/c(=C\c2ccccc2C)c(=O)n1CC(=O)NCc1ccc2c(c1)OCO2,2.6,-16.4,i,0.5,i,-3.7
CCOC(=O)NN1C(=O)c2ccccc2NC1c1cccs1 (stereo not drawn),-3.3,-5.8,i,-0.9,i,-6.2
Cc1cc(C)c2c(n1)SCC(=O)N2CC(=O)Nc1ccccc1Cl,-6.1,2.0,i,-0.6,i,2.6
FC(F)(F)c1nnc(Nc2ccc(Cl)cc2)s1,nt,nt,i,2.7,i,-1.8
C#CCOCCOCCOCCNc1nc(N2CCN(C(=O)CCCCCCCCCCNC(=O)Cn3cc(C[C@@H](C)O)nn3)CC2)nc(N2CCN(C(=O)CCCCCCCCCCNC(=O)[C@H](CCCN=C(N)N)n3cc(C[C@@H](C)CC)nn3)CC2)n1,1.7,-6.5,i,-0.3,-26.4*,-1.5
CCOc1ccccc1OCCCOc1ccc([N+](=O)[O-])cc1Cl,-2.0,-3.3,i,-0.4,i,6.1
COc1ccc(Cc2nnc(SCC(=O)Nc3ccccc3C#N)o2)cc1,-3.3,-2.0,i,0.8,i,7.0
Cc1nnc(SCC(=O)c2cc(C)n(C3CC3)c2C)s1,5.3,-9.7,i,51.8*,i,-25.7
COc1ccc(CN2C(=O)[C@H]3Cc4c([nH]c5ccccc45)C(C)(C)N3C2=O)cc1,5.5,-5.8,25*,0.7,i,-4.3
COc1cccc(CN2CC(C(=O)NCc3cnn(C)c3)CCC2=O)c1 (stereo not drawn),3.9,-3.0,i,0.1,i,6.5
NC(=O)c1c(NC(=O)c2ccc(N3C(=O)CCC3=O)cc2)sc2c1CCCC2,0.5,3.8,nt,-3.1,i,-7.9
CCOC(=O)C1CCN(C(=O)CSCc2nc(-c3ccc(OCC)cc3)oc2C)CC1,-0.2,-9.1,100*,0.2,i,1.6
COc1cccc(C(=O)Nc2cc(OC)ccc2NC(=O)c2ccco2)c1,5.5,-2.7,i,-1.6,i,-0.8
Cc1ccc2sc(-c3ccc(NC(=O)CCN4C(=O)c5ccccc5C4=O)cc3)nc2c1,nt,nt,i,nt,nt,nt
O=C(OCC(=O)N1CCN(c2ccccc2)CC1)c1ccc(O)cc1O,0.5,-4.0,i,-3.1,i,8.2
O=C(COC(=O)CNC(=O)c1ccc(Cl)cc1)Nc1ncc(C(F)(F)F)cc1Cl,-1.6,-12.3,i,-0.3,i,14.2
